In the library only some 2.2% were active in any assay of this set; here they are far more common.
Pin1 inhibitor: qHTS Assay to Find Inhibitors of Pin1 | Peptidyl-prolyl cis-trans isomerase NIMA-interacting 1 (Homo sapiens), Q13526 | Pin1 FP peptide displacement, HiFluor488, 10 min | Potency, µM (titrated, usually from 115 µM), hits mostly inhibitors | 390,000 compounds, 0.009% hits | AID 504891, 2011; active = well fitted inhibition curve with a large enough effect in the polarisation, with a control signal flat, not every such curve was filed as active; inconclusive = small, poorly fitted or top-dose-only effect, or effect the other way, or a change in a side signal; inactive = no such curve, though single readings can be large or run the other way; the % refers to the polarisation
Target sequence (Q13526 whole entry, looked up): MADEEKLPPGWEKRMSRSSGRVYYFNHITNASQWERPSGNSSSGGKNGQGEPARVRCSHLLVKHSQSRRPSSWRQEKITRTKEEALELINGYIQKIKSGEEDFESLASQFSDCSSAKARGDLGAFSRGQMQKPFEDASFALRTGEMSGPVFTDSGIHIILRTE
A549 viability: Nrf2 qHTS screen for inhibitors: counterscreen for cytotoxicity | A549 ARE-Fluc cells, CellTiter-Fluor viability, 18-24 h | Potency, µM (doses to about 46 µM), usual class: inhibitors | 390,000 compounds, 0.16% hits
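A549 ARE_Fluc cells in 5% FBS OPTI-MEM were exposed to compounds in concentration-response for 18-24 h at 37 deg C. Viability was read by CellTiter-Fluor fluorescence (Ex 405/Em 525) after 30 min, before the luciferase read.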
Nrf2 block: Nrf2 qHTS screen for inhibitors. Potency, µM (highest dose often 46 µM), actives largely listed as inhibitors. 360,000 compounds, 2.1% hits. A549 ARE-Fluc reporter, luciferase luminescence, 18-24 h; also: nearly all actives have a fitted effect of over 60% in size
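Concentration-response testing used A549 ARE_Fluc cells at 5000 cells/well. Following an 18-24 h compound incubation, viability was read by fluorescence (Ex 405/Em 525) and luciferase output by luminescence.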
Nrf2 ARE act: qHTS of Nrf2 Activators; AREc32 ARE-luciferase reporter (MCF7-derived line), luminescence, 24 h; 410,000 compounds, 0.31% hits; Potency, µM (highest dose often 46.1 µM), actives largely listed as activators; also: nearly all actives have a fitted effect of over 65% in size
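Reporter line AREc32 (ARE-Fluc), seeded overnight in OPTI-MEM with 5% FBS; compound pin-transferred, 24 hr at 37 deg C, 5% CO2; luminescent read-out.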
Large screens that a line does not name were inactive; ! = a repeat was not active. Unless noted, calls follow the shape of the dose curve; as a rule, active = well fitted curve in the direction sought with a large enough effect; inconclusive = small, poorly fitted or top-dose-only effect, or another doubt; inactive = no such curve, though single readings can be large; an effect the other way counts as inactive or inconclusive.

CC1CN(S(=O)(=O)c2cccc(C(=O)Nc3ccccc3N3CCCC3)c2)CC(C)O1 (stereo not drawn)	Nrf2 block 23µM
Cc1ccc(NC(=O)Cn2c(=O)n(CCc3ccccc3)c(=O)c3c4c(sc32)CCCC4)c(C)c1	none
Cc1oc(-c2ccc(C(=O)Nc3ccc(F)cc3)cc2)nc1COc1ccccc1	none
Cc1ccc(-c2csc3ncnc(NCCN4CCOCC4)c23)cc1	Nrf2 block inconclusive
CCOCCCNC(=O)c1[nH]c2cc(OC)ccc2c1Sc1ccccc1	Nrf2 block 26µM
CCOC(=O)c1cc(CC)sc1NC(=O)CN1CCN(C(=O)c2ccco2)CC1	A549 viability inconclusive, Nrf2 block 21µM
O=[N+]([O-])/C(C(Cl)=C(Cl)Cl)=C(\Sc1ccccc1)N1CCCCC1	Pin1 inhibitor inconclusive, Nrf2 block inconclusive, Nrf2 ARE act 11µM
CCOc1ccccc1NC(c1nnc(-c2ccccc2)o1)c1ccc(F)cc1Cl (stereo not drawn)	Pin1 inhibitor inconclusive
Cc1cc(=O)oc2cc(OCc3ccc(C(=O)N4CCN(c5ccccc5)CC4)cc3)ccc12	Nrf2 block 18µM
CC(O)C(NS(=O)(=O)c1ccc(Cl)cc1)C(=O)OCC(=O)c1c[nH]c2ccccc12 (stereo not drawn)	none
N#C/C(=C\c1cn(-c2ccccc2)nc1-c1cccnc1)c1nnc2n1CCCCC2	A549 viability inconclusive, Nrf2 block 20.6µM
COc1cccc(OC)c1Nc1nc(C)nc2c1nnn2Cc1ccccc1Cl	none
COC(=O)C1=C(N)Oc2cc(C)n(CC3CCCO3)c(=O)c2C1c1ccc(Cl)c(Cl)c1 (stereo not drawn)	Nrf2 block 21µM
CCCC/C=C/[C@H](c1ccccc1)[C@H](CO)Cc1cnc2ccccc2c1	Pin1 inhibitor inconclusive (no result: Nrf2 ARE act)
O=C(/C=C\c1ccco1)NC(=S)Nc1ccccc1O	Nrf2 ARE act 7.08µM
O=C(CC(=O)c1ccccc1)c1ccccc1	Nrf2 ARE act 14.1µM
CC(C)C(C)NC(=O)COc1ccc(Sc2ccc(OCC(=O)NC(C)C(C)C)cc2)cc1 (stereo not drawn)	Nrf2 block 20.6µM
Cc1ccc(-n2ncc3c(SCc4cccnc4)ncnc32)c(C)c1	Nrf2 block 4.11µM
COc1cccc(-c2ccc3c(N)c(C(=O)Nc4ccc(C)c(F)c4)sc3n2)c1	Pin1 inhibitor inconclusive, A549 viability inconclusive
CC(=O)c1ccc(N2CCN(C(=O)Nc3ccc(C(C)C)cc3)CC2)cc1	A549 viability inconclusive, Nrf2 block 7.3µM
O=C(Nc1ccccc1N1CCOCC1)c1cc(-c2ccco2)nc2ccccc12	Pin1 inhibitor inconclusive, Nrf2 block 18µM
Cc1ccc(-c2nnc(NC(=O)c3ccc([N+](=O)[O-])o3)o2)c(C)c1	A549 viability inconclusive, Nrf2 block inconclusive, Nrf2 ARE act 7.08µM
COc1ccc(-c2cc(C)no2)cc1S(=O)(=O)N1CCN(c2ccccn2)CC1	Nrf2 block 18µM
O=C1OCCC1Sc1nnc(-c2ccccc2)o1 (stereo not drawn)	none
COc1ccc(C2c3cccn3CCN2S(=O)(=O)c2ccc([N+](=O)[O-])cc2)cc1 (stereo not drawn)	none (no result: Nrf2 block)
Cc1ccc(-n2ncc3c(SCc4cccc(C)c4)ncnc32)cc1	none
Cc1ccc(-n2ncc3c(N4CCCC4)ncnc32)c(C)c1	none
COc1ccc(C(C)(C)C)cc1NC(=O)Nc1ccc2c(c1)OCO2	Pin1 inhibitor inconclusive, A549 viability inconclusive, Nrf2 block 23µM
C=Cc1ccc(Cn2c(=O)cc(C)c3c(C)nn(C)c32)cc1	Nrf2 block inconclusive
CC(=O)Nc1ccc(OC2=NS(=O)(=O)c3ccccc32)cc1	Nrf2 block inconclusive (no result: Nrf2 ARE act)
COc1cccc(CCn2c(N)cc(=O)[nH]c2=S)c1OC	none (no result: Nrf2 ARE act)
O=C(Nc1ccc(CN2CCS(=O)(=O)CC2)cc1)c1ccc(C(F)(F)F)cc1	Nrf2 block 18.4µM
O=C(NCc1cccnc1)c1ccc(-c2ccc(Cl)cc2)o1	Nrf2 block inconclusive
Fc1ccccc1NC(=S)Nc1ccc(Br)cc1	A549 viability inconclusive, Nrf2 block 23.1µM
Cc1cccc(N2CCN(c3ncnc4c3nc3n4CCCCC3)CC2C)c1 (stereo not drawn)	A549 viability 16.4µM, Nrf2 block 18.4µM
Cc1ccccc1Nc1nc(C#N)nc(NC2CCCC2)n1	Nrf2 block 9.2µM (no result: Nrf2 ARE act)
COc1ccc(C2NN=C(c3ccc(C)cc3)S2)cc1 (stereo not drawn)	Nrf2 block inconclusive
CCc1ccc(-c2cc(C)no2)cc1S(=O)(=O)N1CCN(c2ccccn2)CC1	Nrf2 block inconclusive
CCC1CCCCN1C(=O)Cn1c(=O)n(-c2ccccc2C(F)(F)F)c(=O)c2c(C)c(C(=O)N(C)C)sc21 (stereo not drawn)	none (no result: Nrf2 block)
Cc1cc2occ(CC(=O)N(C)CC(=O)Nc3cccc(F)c3)c2cc1C	A549 viability inconclusive, Nrf2 block 25.9µM
Oc1ccc(C[C@H]2CNC(=S)N2CC2CCCN2C[C@H](Cc2ccc(O)cc2)N2C[C@H](Cc3ccc(O)cc3)N(CC3CCCCC3)C2=S)cc1 (stereo partly drawn)	A549 viability inconclusive, Nrf2 block 13µM
O=C(CCN1CCC(c2ccccc2)C1)c1ccc2c(c1)OCCO2 (stereo not drawn)	Nrf2 ARE act 8.91µM
O=C(CSc1nc2ccsc2c(=O)n1Cc1ccccc1F)NCc1ccccc1Cl	Pin1 inhibitor inconclusive (no result: Nrf2 block)
COc1cccc(OCc2cc(C(=O)N3CCC(c4ccncc4)CC3)no2)c1	Nrf2 block 5.17µM
CC1=CC(C)(C)N2C(=O)C3(NCCc4c3[nH]c3ccccc43)c3cc(C)cc1c32 (stereo not drawn)	A549 viability 11.6µM, Nrf2 block inconclusive
COc1ccc(NC(=O)C2CCCN(S(=O)(=O)c3ccc4c(c3)CCCN4C(C)=O)C2)cc1Cl (stereo not drawn)	Nrf2 block 16µM
Nc1nc(SCC(=O)Nc2cccc(C(F)(F)F)c2)n[nH]1	Nrf2 block 18.4µM
CCS(=O)(=O)c1ncc(Cl)c(C(=O)NCc2ccccc2)n1	A549 viability inconclusive, Nrf2 block 18.4µM
CCCSc1nc2c(c(=O)[nH]1)C(c1ccc(O)c(OCC)c1)CC(=O)N2 (stereo not drawn)	none
COc1ccccc1CNC(=O)c1[nH]c(C)c(C(C)=O)c1C	none
Cc1cc(NC(=O)C(C)(C)C)cc(-c2nc3ncccc3o2)c1O	Pin1 inhibitor inconclusive
Cc1ccc(C)c(N2CCN(CCCNC(=O)c3cnn(-c4ccc(F)cc4)c3C3CCN(C(=O)OC(C)(C)C)CC3)CC2)c1	A549 viability 18.4µM, Nrf2 block inconclusive
COc1ccccc1OCC(=O)Nc1ccccc1C(=O)NCc1ccco1	none
O=C(NCc1cccnc1)c1ccc(COc2ccccc2Br)o1	none
CCn1cnc2c(Nc3ccc(CC(=O)N=C(N)N)cc3)nc(C#N)nc21	Pin1 inhibitor inconclusive (no result: Nrf2 ARE act)
O=C(CCS(=O)(=O)c1ccccc1)N(CCCN1CCOCC1)c1nc2ccccc2s1	Nrf2 ARE act inconclusive

Source: PubChem
